The panel holds about 83,000 compounds, 20% with a hit somewhere; the sample as a whole holds those more often.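 Values shown are percent growth following 48 h exposure of cells in 96-well plates to a single concentration of compound; below 10 was considered active.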 A number with no mark means an inactive call. Active and inactive are the calls of the source.

Our source for the growth values is PubChem BioAssay (NCI).

Among the test systems are NCI-H23 lung; NCI-H226 lung; NCI-H322M lung; HOP-62 NSCLC; NCI-H460 lung; HOP-92 NSCLC; NCI-H522 lung; A549/ATCC NSCLC; 786-0 renal; COLO 205 colon; DU-145 prostate; K-562 leukemia; MALME-3M melanoma; MDA-MB-231 breast; RXF 393 renal; SF-268 CNS; SF-295 CNS; SF-539 CNS; UACC-257 melanoma; M14 melanoma.
Common to all, as to experiment: NCI-60 one-dose screen, 48 h (100 = growth as untreated, 0 = no growth, -100 = all killed)
What all share (details): 10 µM unless noted

Consider `COc1ccc(N/N=C/c2cn(-c3ccc(C(=O)O)cc3)nc2-c2cc3ccccc3oc2=O)cc1`, for which the growth is 86.7% in the experiment with NCI-H23 lung; 75.3% in the experiment with NCI-H226 lung; 85.2% in the experiment with NCI-H322M lung; 84% with HOP-62 NSCLC; 47.4% in the experiment with NCI-H460 lung; 86.6% in the experiment with HOP-92 NSCLC. The growth is 52.3% with NCI-H522 lung; 57.1% in the experiment with A549/ATCC NSCLC; 59% in the experiment with 786-0 renal; 84.3% in the experiment on COLO 205 colon; 84.2% with DU-145 prostate; 11.3% with K-562 leukemia. The growth is 109% in the experiment on MALME-3M melanoma; 77.9% with MDA-MB-231 breast; 111% in the experiment on RXF 393 renal; 68.5% in the experiment with SF-268 CNS; 22.5% in the experiment on SF-295 CNS; 50% with SF-539 CNS. Besides, the results for the growth in the experiment on UACC-257 melanoma and in the experiment with M14 melanoma were 88.9% and 42.3%, respectively.
Consider `COc1ccc(C2[C@@H](c3ccccc3)C(=O)N2c2cc(OC)c(OC)c(OC)c2)cc1F` (stereo not given in full), for which the growth is 25.3% with NCI-H23 lung; 66.6% in the experiment with NCI-H226 lung; 38.2% in the experiment on NCI-H322M lung; 19.1% in the experiment with HOP-62 NSCLC; 5.92% (active) with NCI-H460 lung; 28.1% in the experiment on HOP-92 NSCLC. The growth with NCI-H522 lung was -34.2% (active); in the experiment on A549/ATCC NSCLC, 8.88% (active); in the experiment on 786-0 renal, 13.9%; in the experiment with COLO 205 colon, -48.2% (active); in the experiment on DU-145 prostate, 11%; in the experiment on K-562 leukemia, 5.35% (active). The growth was 69.1% in the experiment on MALME-3M melanoma; 32.3% in the experiment on MDA-MB-231 breast; 13.5% with RXF 393 renal; 31.5% with SF-268 CNS; 0.875% (active) in the experiment with SF-295 CNS; 14.8% in the experiment with SF-539 CNS. Besides, the values for the growth in the experiment with UACC-257 melanoma and in the experiment with M14 melanoma were 20.8% and 4.59% (active), respectively.
Consider `Cc1cccc(-c2nc(C(C)C)sc2-c2ccnc(NCCCNS(=O)(=O)c3ccc(Cl)cc3)c2)c1`, for which the growth in the experiment on NCI-H23 lung was 84.9%; with NCI-H226 lung, 81.4%; in the experiment with NCI-H322M lung it was 95.1%; with HOP-62 NSCLC, 91.6%; in the experiment with NCI-H460 lung, 70.1%; in the experiment with HOP-92 NSCLC, 83.1%. Also, the growth in the experiment on NCI-H522 lung was 55.4%; in the experiment with A549/ATCC NSCLC it was 74.8%; in the experiment on 786-0 renal it was 76.3%; in the experiment on COLO 205 colon it was 60.8%; in the experiment with DU-145 prostate it was 78.2%; with K-562 leukemia, 30.5%. Moreover, the growth with MALME-3M melanoma is 99.9%; with MDA-MB-231 breast, 76.5%; in the experiment with RXF 393 renal it was 103%; in the experiment with SF-268 CNS, 67.4%; in the experiment with SF-295 CNS, 80.7%; with SF-539 CNS, 84.2%. In addition, the growth with UACC-257 melanoma is 113%; with M14 melanoma, 82.2%.
Regarding `CCOC(=O)c1nnn(-c2no[n+]([O-])c2-c2ccc(OC)cc2)c1COc1cccc2cccnc12`, the growth with NCI-H23 lung was 31.6%; with NCI-H226 lung, 8.91% (active); in the experiment with NCI-H322M lung, 98.8%; with HOP-62 NSCLC it was 30.6%; in the experiment on NCI-H460 lung, 8.47% (active); in the experiment with HOP-92 NSCLC it was 17.6%. Further, the growth is -52.7% (active) in the experiment with NCI-H522 lung; 71.9% in the experiment with A549/ATCC NSCLC; 25.8% in the experiment with 786-0 renal; -25% (active) in the experiment with COLO 205 colon; 11.8% in the experiment with DU-145 prostate; 11.9% with K-562 leukemia. The growth is 68.6% with MALME-3M melanoma; 17% in the experiment with MDA-MB-231 breast; 22.5% with RXF 393 renal; 21.8% with SF-268 CNS; 33.4% in the experiment on SF-295 CNS; -3.16% (active) in the experiment with SF-539 CNS. Further, the growth with UACC-257 melanoma is 59.1%; with M14 melanoma it was 12.4%.
For `CCCCCCCCCCOC(=O)c1nn(C(C)=O)c2cc(C)c(C)cc12`, the growth with NCI-H23 lung is 96.3%; in the experiment with NCI-H226 lung, 87.8%; in the experiment on NCI-H322M lung it was 107%; with HOP-62 NSCLC, 94.5%; with NCI-H460 lung, 101%; with HOP-92 NSCLC, 68.5%. For the same compound, the growth in the experiment with NCI-H522 lung was 75.1%; in the experiment with A549/ATCC NSCLC it was 83.8%; with 786-0 renal it was 94.6%; in the experiment on COLO 205 colon it was 102%; in the experiment on DU-145 prostate it was 106%; in the experiment on K-562 leukemia it was 95.2%. The growth in the experiment on MALME-3M melanoma is 104%; in the experiment with MDA-MB-231 breast, 105%; in the experiment with RXF 393 renal, 104%; in the experiment with SF-268 CNS, 102%; in the experiment with SF-295 CNS, 96%; in the experiment with SF-539 CNS it was 97.6%. The values for the growth in the experiment on UACC-257 melanoma and with M14 melanoma were 96.3% and 90.7%, respectively.
`c1ccc(-c2c(-c3ccccc3)[n+](Cc3ccc4ccccc4c3)cn2Cc2ccc3ccccc3c2)cc1`: the growth is -74.9% (active) in the experiment with NCI-H23 lung; -75.8% (active) with NCI-H226 lung; -20.8% (active) in the experiment on NCI-H322M lung; -86.1% (active) with HOP-62 NSCLC; -78.6% (active) in the experiment on NCI-H460 lung; -83.9% (active) with HOP-92 NSCLC. The growth in the experiment on NCI-H522 lung was -85.8% (active); with A549/ATCC NSCLC, -81.8% (active); in the experiment with 786-0 renal, -92.2% (active); in the experiment with COLO 205 colon, -86.4% (active); with DU-145 prostate, -96.1% (active); with K-562 leukemia, -63.1% (active). The growth with MALME-3M melanoma was -82.2% (active); with MDA-MB-231 breast, -79.4% (active); with RXF 393 renal, -96.2% (active); with SF-268 CNS it was -89.1% (active); in the experiment on SF-295 CNS, -97.9% (active); with SF-539 CNS it was -88.3% (active). For the same compound, the growth in the experiment with UACC-257 melanoma is -84% (active); in the experiment on M14 melanoma it was -85.8% (active).
For `COC(=O)[C@@]1(C)CC[C@]2(C)CC[C@]3(C)C4=CC=C5C(=CC(=O)C(O)=C5C)[C@]4(C)[C@@H](O)C[C@@]3(C)[C@@H]2C1`, the growth with NCI-H23 lung was 49.2%; in the experiment on NCI-H226 lung it was 98.7%; with NCI-H322M lung it was 96.8%; with HOP-62 NSCLC, 89.7%; in the experiment with NCI-H460 lung it was 63.6%; in the experiment with HOP-92 NSCLC, -3.8% (active). The growth in the experiment with NCI-H522 lung is -24.2% (active); in the experiment with A549/ATCC NSCLC it was 88.3%; in the experiment on 786-0 renal, -30.3% (active); with COLO 205 colon it was 12.8%; in the experiment with DU-145 prostate it was 21.3%; in the experiment with K-562 leukemia, 8.3% (active). Also, the growth with MALME-3M melanoma was 7.58% (active); in the experiment with MDA-MB-231 breast, -0.344% (active); in the experiment with RXF 393 renal, -35.1% (active); in the experiment on SF-268 CNS, 62.5%; in the experiment on SF-295 CNS, 74.8%; in the experiment on SF-539 CNS, -8.84% (active). The growth was 32% in the experiment on UACC-257 melanoma and 7.16% (active) in the experiment on M14 melanoma.
For the compound `Cc1c2cnccc2c(C)c2c1c1cc(CO)ccc1n2C`, the growth with NCI-H23 lung is -46.1% (active); in the experiment on NCI-H226 lung it was -68.5% (active); in the experiment on NCI-H322M lung, -40.2% (active); with HOP-62 NSCLC it was -48.8% (active); in the experiment on NCI-H460 lung, -32.5% (active); in the experiment with HOP-92 NSCLC it was -20% (active). Besides, the growth with NCI-H522 lung was -72.6% (active); in the experiment on A549/ATCC NSCLC, -28.2% (active); with 786-0 renal it was -13.1% (active); in the experiment on COLO 205 colon it was -51.2% (active); with DU-145 prostate, -0.903% (active); in the experiment on K-562 leukemia, 1.71% (active). Moreover, the growth in the experiment with MALME-3M melanoma is -87.6% (active); in the experiment on MDA-MB-231 breast, -52.1% (active); in the experiment on RXF 393 renal, -84.7% (active); in the experiment with SF-268 CNS, -28.8% (active); in the experiment on SF-295 CNS it was -26.6% (active); in the experiment on SF-539 CNS it was -68% (active). Also, the growth with UACC-257 melanoma is -52.7% (active); in the experiment on M14 melanoma, -90.9% (active).
